{
  "source": "PubChem BioAssay",
  "note": "Values without a mark were called inactive. The rule behind the calls is not given here.",
  "data": [
    {"biological_target": "Pantothenate synthetase (Mycobacterium tuberculosis (strain ATCC 25618 / H37Rv)) (UniProt P9WIL5)", "sequence (P9WIL5 whole entry, looked up)": "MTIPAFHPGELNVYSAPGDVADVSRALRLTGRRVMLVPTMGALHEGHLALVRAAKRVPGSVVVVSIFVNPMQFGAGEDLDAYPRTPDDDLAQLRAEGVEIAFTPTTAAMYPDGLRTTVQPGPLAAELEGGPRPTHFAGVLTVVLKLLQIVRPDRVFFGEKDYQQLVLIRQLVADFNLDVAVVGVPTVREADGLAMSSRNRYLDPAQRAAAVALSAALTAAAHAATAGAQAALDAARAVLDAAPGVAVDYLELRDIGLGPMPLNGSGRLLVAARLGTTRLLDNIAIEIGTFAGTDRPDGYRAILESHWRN", "assay": "Coupled enzyme confirmation of inhibitors against recombinant Mtb PanC (AID 375);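 note: 0% = full reaction with vehicle and 100% = no enzyme background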", "details": "coupled enzyme assay; at 10 µM, stronger effect = higher value", "units": {"inhibition": "%"}, "values": [
      {"compound": "Cc1ccc(C)c(OCC(O)CN2C(C)CCCC2C)c1", "note": "(configuration not stated)", "inhibition": 0},
      {"compound": "CC(C)CC(c1nnnn1C(C)(C)C)N1CCN(C2CCCC2)CC1", "note": "(configuration not stated)", "inhibition": 0},
      {"compound": "COc1ccccc1NC(=O)CSc1nnc(-c2ccncc2)o1", "inhibition": 0},
      {"compound": "O=S(=O)(NCc1cn2ccsc2n1)c1ccc2c(c1)OCCO2", "inhibition": 0},
      {"compound": "COC(=O)C1(C#N)C(c2ccccc2)C1(C(=O)OC)C(=O)OC", "note": "(configuration not stated)", "inhibition": 0},
      {"compound": "CC(=O)N1CCc2cc(S(=O)(=O)NC(CC(C)C)C(=O)N3CCn4c3nc3ccccc34)ccc21", "note": "(configuration not stated)", "inhibition": 0},
      {"compound": "c1cncc(-c2nnc3sc(-c4ccco4)nn23)c1", "inhibition": 0},
      {"compound": "Cc1ccc2[nH]c(=O)c3cc(C(=O)NCCN4CCN(C)CC4)sc3c2c1", "inhibition": 0},
      {"compound": "Cc1sc2ncnc(OCC(=O)N3CCN(S(=O)(=O)c4ccccc4)CC3)c2c1C", "inhibition": 0},
      {"compound": "COc1ccc(CC(=O)NCc2nnc(SCC(=O)Nc3nccs3)n2-c2ccccc2)cc1", "inhibition": 0},
      {"compound": "O=C(CSc1nc(-c2ccccc2)cs1)NCc1ccco1", "inhibition": 0},
      {"compound": "CN=C(C)C1=C(O)C(C(=O)OC)C(C)(C)CC1=O", "note": "(configuration not stated)", "inhibition": 0},
      {"compound": "Cc1nc2sc(C(c3ccc(Br)cc3)N3CC(C)OC(C)C3)c(O)n2n1", "note": "(configuration not stated)", "inhibition": 0},
      {"compound": "Cc1ccc2nc(NC(=O)C3CCCN(S(=O)(=O)c4cccc5nonc45)C3)sc2c1", "note": "(configuration not stated)", "inhibition": 1},
      {"compound": "COC(=O)c1c(C(=O)OC)n(CCCN)c2ccc(C)cc12", "inhibition": 9},
      {"compound": "OC(CN1CCOCC1)Cn1c(-c2cccc(Cl)c2)nc2ccccc21", "note": "(configuration not stated)", "inhibition": 4},
      {"compound": "Cc1nc(NC(=O)c2ccccc2)sc1-c1csc(NCc2ccco2)n1", "inhibition": 0}
    ]}
  ]
}
